The values below come from PubChem BioAssay.

Tested on in one assay: not listed separately
As to the kind of experiment: small-molecule microarray binders of probe aNog, primary screen, biochemical, biotinylated probe, 635/667 nm fluorescence (AID 1115).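 Further: probe is biotinylated aNog protein used at 0.15 µg/mL for 1 h at 4 C; z-score combines 667 nm fluorescence of each spot with its signal to noise.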 Conditions: higher = more signal.
Turning to `CCCC=C(CCC)[C@@H](NC(=O)c1cccs1)c1ccc(C(=O)OC)cc1`, the composite z-score was determined as 2.91. Still for that read-out and setting: the value for `Cc1ccccc1C(O)C1C=CC2C(=O)NC(=O)C2N1Nc1ccccn1` (stereo not given) was -0.0682. With `C=CCNC(=O)[C@@H]1[C@H]2C(=O)O[C@H](c3ccccc3)[C@H](c3ccccc3)N2[C@H](c2ccccc2OCCO)[C@@]12C(=O)N(C(=O)OCCOC)c1ccc(C#CC3(O)CCCCCC3)cc12`, the composite z-score is -0.0224.

In the case of `CCCNC(=O)[C@@H]1c2ccccc2C(=O)N(Cc2ccc(OC(F)(F)F)cc2)[C@H]1c1ccc(CO)cc1`, the composite z-score is 0.0303. `CCCNC(=O)[C@@]1(C)c2ccccc2C(=O)N(c2ccc(C)cn2)[C@H]1c1ccc(CO)cc1` gave a composite z-score of 0.0373. The same measure, in the same setting: the same measure for `COc1cc2c(cc1O)C(c1ccc(CN3CCCC3)cc1)N(Cc1cc3c(cc1Br)OCO3)CC2` (stereo not given): 0.114; for `CCOC(=O)C[C@H]1[C@H](OC(=O)Cc2ccc3c(c2)OCO3)[C@@H](NC(=O)C2CCCCC2)c2cc(OCCCO)ccc2N1C(=O)c1ccccc1`: -0.272.

Compound `O=C(NCc1ccc(F)cc1)[C@H]1C[C@H]2C(=O)NCC(=O)N2[C@H]1c1ccc(O)cc1` showed a composite z-score of -0.132.

As to `CN(C)c1ccc(C(O)C2C=CC3C(=O)NC(=O)C3N2Nc2ccccn2)cc1` (stereo not given), the composite z-score was 0.213.

`COc1ccc([Si](C)(C)[C@@H]2[C@@H](CC(=O)N(CCO)Cc3ccccc3)O[C@]3(C(=O)N(Cc4cccc(N5CCCCC5=O)c4)c4ccccc43)[C@H]2C)cc1` came in with a composite z-score of 1.73. For `CCOC(=O)C[C@H]1[C@H](OC(=O)c2ccc(C(=O)c3ccccc3)cc2)[C@@H](NC(=O)C2CCCCC2)c2cc(OCCCO)ccc2N1C(=O)c1ccc2ccccc2n1`, the composite z-score is -0.244.

For the next assay, the target named is Torsin-1A-interacting protein 1 (Homo sapiens) (UniProt Q5JTV8). Put plainly: LAP1 binders from COS7 cell lysate, primary screen, small-molecule microarray, 635/667 nm fluorescence (AID 1116). As to conditions: COS7-hLAP1 lysate binding, 635 nm fluorescence, higher = more signal.
Sequence of Torsin-1A-interacting protein 1 (Homo sapiens) (Q5JTV8 whole entry, looked up): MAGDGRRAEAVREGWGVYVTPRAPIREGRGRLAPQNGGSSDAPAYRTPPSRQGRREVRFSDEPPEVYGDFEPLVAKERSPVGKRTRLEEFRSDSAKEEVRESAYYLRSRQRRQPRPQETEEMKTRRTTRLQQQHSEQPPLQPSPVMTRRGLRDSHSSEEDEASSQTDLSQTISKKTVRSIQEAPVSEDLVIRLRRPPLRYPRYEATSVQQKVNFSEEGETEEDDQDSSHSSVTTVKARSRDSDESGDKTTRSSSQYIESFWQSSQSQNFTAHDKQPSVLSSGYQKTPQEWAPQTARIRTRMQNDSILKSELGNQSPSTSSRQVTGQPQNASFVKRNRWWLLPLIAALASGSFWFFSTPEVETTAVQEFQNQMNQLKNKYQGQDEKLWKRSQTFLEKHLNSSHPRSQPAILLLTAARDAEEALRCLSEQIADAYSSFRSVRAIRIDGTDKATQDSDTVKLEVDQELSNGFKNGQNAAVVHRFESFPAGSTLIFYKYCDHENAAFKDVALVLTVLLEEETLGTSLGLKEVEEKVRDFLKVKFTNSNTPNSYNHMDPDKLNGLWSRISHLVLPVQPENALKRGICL
`CS(=O)(=O)CCOC(=O)C1=CC(CCCO)=CC(c2ccc(CN3CCCC3)cc2)N(Cc2sc3ccccc3c2Cl)C=C1C(=O)OCCS(C)(=O)=O` (stereo not given) returned a composite z-score of 2.83. Still for that read-out and setting: the value for `CCOc1cc(C(O)C2C=CC3C(=O)NC(=O)C3N2Nc2ccc(Cl)cc2Cl)ccc1O` (stereo not given) was 0.0975; that for `Cc1cc(C)c(C(O)C2C=CC3C(=O)N(c4ccccc4)C(=O)C3N2Nc2ccccc2F)c(C)c1` (stereo not given) was 0.563.

With `CCOC(=O)C[C@H]1[C@H](OC(=O)Cc2ccc3c(c2)OCO3)[C@@H](NC(=O)c2ccc3ccccc3n2)c2cc(OCCCO)ccc2N1C(=O)c1ccccc1`, the composite z-score stood at 0.49. Consider `NCCCCCNC(=O)[C@@H]1C[C@@H]2C(=O)N[C@@H](CCCCN)C(=O)N2[C@@H]1c1ccc(O)cc1`, for which the composite z-score came out at 1.51. The same measure, in the same setting: the same measure for `O=C(C1N=C(c2ccc(OCCCO)cc2)N(c2ccccc2)O1)N1CCCCC1` (stereo not given): 1.25.

Consider `C=CCC(OC(C)=O)[C@@H]1[C@@H](N(Cc2ccc(-c3ccccc3)cc2)C(=O)c2ccc(-c3ccccc3)cc2)c2cc(OCCCO)ccc2N1C(=O)c1ccc2ccccc2c1` (stereo not given in full), for which the composite z-score was determined as 0.0403.

The compound `CCCC[C@@H](O)C1=C(COC)C[C@H]2C(=O)N(Cc3ccccc3)C(=O)[C@H]2[C@H]1CO` registered a composite z-score of 0.515.

In turn, `COc1ccc(CCNC(=O)[C@@]2(Sc3ccc(C)cc3)CC(=O)N(Cc3ccccc3C(F)(F)F)[C@@H]2c2ccc(CO)cc2I)cc1` showed a composite z-score of 0.357. On the same count and under the same terms, the same measure for `CCC#CCN(Cc1ccccc1Br)[C@H](/C=C/C1CC1)[C@@H](O)Cc1ccccc1`: -0.675. The same measure, in the same setting: the value for `NCCCCCNC(=O)[C@H]1C[C@H]2C(=O)N3CCC[C@H]3C(=O)N2[C@H]1c1cccc(OCCO)c1` was 1.17. Take `CC(C)[Si](C#CCCCC#N)(O[C@H](c1ccccc1)c1cn(Cc2ccccc2)nn1)C(C)C`: the composite z-score is 0.439. The same measure, in the same setting: the same measure for `CC(C)N1CC=CC23O[C@@H]4C=CCCOC(=O)C4[C@H]2C(=O)N(CCCO)[C@@H]3C1=O` (stereo not given in full): 0.263. The same measure, in the same setting: the value for `[N-]=[N+]=Nc1ccccc1C[C@]1(C(=O)NCC(O)CO)COC(c2ccc(OCCCO)cc2)=N1` (stereo not given in full) was 2.01; that for `COCC(=C=CC[C@H](O)c1ccc(CO)o1)CCO` was -0.0673; that for `CC(C)C(CO)N1C(=O)[C@@H]2[C@H]3C(=O)OCC=C[C@H]3OC23C=CCN(c2ccc(Cl)cc2)C(=O)[C@@H]13` (stereo not given in full) was -0.344. Still for that read-out and setting: the value for `COc1ccc([Si](C)(C)[C@H]2[C@H](CC(=O)N3Cc4ccccc4C[C@H]3CO)O[C@@]3(C(=O)N(Cc4ccc(N5CCOC5=O)cc4)c4ccccc43)[C@@H]2C)cc1` was 0.612; that for `CCCC[C@@H](O)C1=C(COc2ccccc2)C[C@H]2C(=O)N(Cc3ccccc3)C(=O)[C@H]2[C@H]1CO` was 0.176; that for `C[C@@H]1NC(=O)[C@@H](Cc2ccccc2)NC(=O)[C@@]23C(=O)N[C@@H](Cc4ccccc4)C2[C@H](C)[C@@]2(C)O[C@H]2C3/C=C/C/C=C\CNC1=O` (stereo not given in full) was -0.0991.
